# Assay outcomes as filed in PubChem BioAssay.
# Shown are actives, neighbours in structure and some others; about 4.5% of the full set was active somewhere.
# ZTA DNA inh: ZTA (EBV) inhibition in EBNA-1 counter-screen; P03206; ZTA-DNA binding, fluorescence polarization; inhibition, % at 11 µM; 0.15% of 320,000 active; AID 2234; in the data active means inhibition above about 33%
# Rpn11 block: blocks the human proteasome subunit Rpn11. O00487. human 26S proteasome, Ub4-pepOG fluorescence polarization; 20S core pre-blocked with epoxomicin. inhibition, % at 20 µM. 0.59% of 360,000 active;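 active means inhibition at 20 µM, scaled to each plate's controls, above about 33%, limit read from the data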
# EBNA-1 inhibitor: blocks EBNA-1 binding to DNA | 0.34% of 300,000 active | inhibition, % at 14.8 µM | EBNA-1 DNA binding, fluorescence polarization; in the data active means inhibition above about 28%
# dFosB act: activators of mouse delta FosB homodimer | activation, % at 25 µM | AID 493131 | purified delta FosB, TAMRA-CDK5 oligo fluorescence polarization; percent of positive-control signal above neutral wells | P13346 | 0.99% of 340,000 active;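 active means mean activation above about 17%, with every replicate also reaching it, limit read from the data, passing the limit was not always enough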
# Target sequence (P13346 whole entry, looked up): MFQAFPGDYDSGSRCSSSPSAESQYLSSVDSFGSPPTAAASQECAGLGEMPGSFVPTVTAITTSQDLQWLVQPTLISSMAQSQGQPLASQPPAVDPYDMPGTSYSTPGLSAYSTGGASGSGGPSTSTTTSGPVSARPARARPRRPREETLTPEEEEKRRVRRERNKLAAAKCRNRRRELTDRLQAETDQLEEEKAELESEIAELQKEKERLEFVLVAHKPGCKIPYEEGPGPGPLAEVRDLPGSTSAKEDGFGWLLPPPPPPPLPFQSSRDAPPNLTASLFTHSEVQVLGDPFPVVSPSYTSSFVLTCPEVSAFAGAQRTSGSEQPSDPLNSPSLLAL
# TPT1 inh: C. albicans TPT1 enzyme inhibition. recombinant caTPT1, FP RNA substrate dephosphorylation. inhibition, % at 5 µM. 0.81% of 300,000 active. AID 1962;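 active means inhibition above the mean of all tested compounds plus 3 SD, set per screening campaign, cut at about 24% in these data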;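 further: plate controls were DMSO alone for no effect and ferristatin control at 100 nM for full effect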
# NR3A LBD binder: NR3A (human) ligand-binding domain modulation; 2.5% of 340,000 active; Tm shift relative to glycine control, % at 25 µM; NR3A LBD differential scanning fluorimetry, Tm shift; 0% = protein alone, 100% = glycine-bound protein;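 active means melting temperature shift of at least 10% of the positive control shift, at one fixed dose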
# caTPT1 confirm: TPT1 (C. albicans) inhibition, confirmation; 74% of 2,400 active; AID 2149; recombinant caTPT1, fluorescence polarization, RNase T1 coupled; inhibition, % at 5 µM; shares compounds with TPT1 inh;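 active means inhibition above the primary screen limit, the mean inhibition of all tested compounds plus 3 SD, cut at about 25% in these data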
# RNase T1 counter: counter-screen for TPT1 inhibitors: inhibitors of Aspergillus oryzae RNase T1; shares compounds with TPT1 inh; RNase T1 cleavage, fluorescence polarization, 1536-well; inhibition, % at 5 µM; 83% of 2,400 active; AID 2153;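 active means inhibition above the solvent-only control well mean plus 3 SD, limit set per screening run, cut at about 23% in these data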;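 further: plate controls were DMSO wells with enzyme for no effect and wells without RNase T1 for full effect; inhibitors block cleavage so intact labeled substrate keeps polarization high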
# Target sequence (P00651 whole entry, looked up): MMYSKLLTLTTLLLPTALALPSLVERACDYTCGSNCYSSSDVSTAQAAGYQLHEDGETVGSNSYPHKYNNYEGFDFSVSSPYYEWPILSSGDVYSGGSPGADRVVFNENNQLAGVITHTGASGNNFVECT
# An asterisk follows results filed as active; / = no result shown.
SMILES,ZTA DNA inh,Rpn11 block,EBNA-1 inhibitor,dFosB act,TPT1 inh,NR3A LBD binder,caTPT1 confirm,RNase T1 counter
O=C1/C(=C\c2ccc(-c3ccccc3Cl)o2)SC(=S)N1CC1CCCO1 (stereo not given),1,0,-4,-3,27*,0,48*,61*
COc1cccc(C(=O)Nc2ccc(NC(=O)C3CCCCC3)nc2)c1,/,-1,/,-5,/,-5,/,/
CCN1CCN(Cc2ccc(NC(=O)c3ccc(C)c(/C=C/c4cnc(Nc5cc(N6CCNCC6)nc(C)n5)cn4)c3)cc2C(F)(F)F)CC1,6,/,12,-256,78*,-20,83*,87*
COc1ccc(-c2csc(NC(=O)c3c(C)noc3C)n2)cc1F,/,-7,/,-10,/,1,/,/
CC1CCN(c2ccc3c(c2)S(=O)(=O)c2ccccc2C3=O)CC1,-1,/,-7,-1,65*,-5,80*,88*
Cc1nnc(SCc2nc3ccccc3s2)n1-c1ccccc1,3,20,3,-1,15,-1,/,/
CCCC(c1nnnn1Cc1ccc(OC)cc1)N1CCN(c2ccccc2)CC1 (stereo not given),/,0,/,-2,/,-1,/,/
O=C(N/N=C/c1c(O)ccc2ccccc12)c1cccc(C(F)(F)F)c1,0,/,5,3,135*,21*,149*,137*
Cc1cc(C)n2nc(SCC(=O)Nc3ccc(F)c(F)c3F)nc2n1,5,-6,/,4,/,6,/,/
COC(=O)c1cccc(Cn2c(Cl)c(/C=N/Nc3ccccc3C)sc2=O)c1,-12,34,-2,-9,29*,-10,35*,42*
CNC(=O)COc1coc(CN2CCN(c3ccc(F)cc3)CC2)cc1=O,-6,-1,5,-6,-2,0,/,/
O=C1/C(=C/N(C(=O)c2ccco2)c2ccc(Br)cc2)Sc2ccccc21,4,52*,-2,-3,70*,3,71*,85*
COc1ccc(CCNC(N)=S)cc1OC,0,29,-1,1,2,0,/,/
CCOC(=O)/C=c1\s/c(=C\c2ccccc2C)c(=O)n1CC(=O)NCc1ccc2c(c1)OCO2,17,36,13,4,41*,1,30*,43*
CC(=O)/C(=N/Nc1ccccc1Cl)Sc1nnc(C(O)c2ccccc2)n1-c1ccccc1 (stereo not given),0,-8,-8,-6,48*,-1,6,6
CCOC(=O)C1=C(COC(=O)COc2ccc(C(=O)CC)cc2)NC(=O)NC1C (stereo not given),3,-4,-6,-3,1,-1,/,/
CC(=O)Nc1ccc(S(=O)(=O)Nc2nc3ccccc3nc2Nc2ccc3ccccc3c2)cc1,6,/,-8,-4,29*,34*,13,24*
C=CCC[C@@H](Cc1ccc(F)cc1)C(=O)OCCNC(=O)[C@@H](CC=C)CC(=O)N[C@H](CO)Cc1ccccc1,/,10,/,7,/,-1,/,/
CCN1CCc2c(sc(NC(=O)c3ccc4ccccc4c3)c2C(N)=O)C1,1,/,4,-31,65*,/,80*,89*
CCOC(=O)/C(C#N)=C(C)/C=C1\Sc2ccccc2N1CC,-7,/,-2,-9,49*,-30,39*,50*
Cc1ccc(CN(C)C(=O)CN2C(=O)NC(c3ccccc3)(c3ccccc3)C2=O)c(C)c1,2,10,/,-5,/,4,/,/
CN1CCC/C1=C/C=C1\SC(=S)NC1=O,4,/,7,3,146*,2,154*,140*
O=C(CCS(=O)(=O)c1ccccc1)Nc1ccccc1F,5,-4,-15,-19,0,-2,/,/
CCOc1ccc(OCC(=O)Nc2ccc(OC)cc2[N+](=O)[O-])cc1,9,-2,-1,-11,2,-3,/,/
COc1ccc(Cc2c(C(C)(C)C)nc3ccc(C)cn23)c(C)c1,/,15,/,/,/,/,/,/
SMILES,ZTA DNA inh,Rpn11 block,EBNA-1 inhibitor,dFosB act,TPT1 inh,NR3A LBD binder,caTPT1 confirm,RNase T1 counter
C=CCN1C(=O)[C@@H]2Cc3c([nH]c4ccccc34)C(c3cc(OC)c(OC)c(OC)c3)N2C1=S (stereo not given in full),-19,/,-4,-4,57*,-13,47*,57*
O=C1CCC(=O)N1c1ccc(-c2nc3ccccc3s2)cc1,-11,18,18,2,52*,2,11,18
O=C(NCc1cccnc1)c1c(O)c2cccc3c2n(c1=O)CCC3,12,-5,-3,-54,1,-1,/,/
Cc1ccc(/C=C2/Sc3ccc(C(=O)N4CCN(c5ccccn5)CC4)cc3NC2=O)cc1,10,39,2,-6,28*,0,49*,61*
CC(C)(C)NC(=O)C1(C)CCC(=O)N1CC(F)(F)F (stereo not given),/,-6,/,/,/,/,/,/
Cc1ccc(CNC(=O)C2CCCN(c3ncnc4c3nc3n4CCCCC3)C2)cc1 (stereo not given),2,-2,-6,-3,-3,-2,/,/
O=C(COC(=O)/C=C/c1ccco1)Nc1cc(S(=O)(=O)N2CCOCC2)ccc1Cl,/,-7,/,-3,/,0,/,/
O=c1[nH]c(-c2cccnc2)nc2sc(-c3ccccc3)cc12,-6,2,-11,0,2,-1,/,/
O=S(=O)(Nc1cc(Cl)ccc1N1CCCCC1)c1cccs1,-3,31,4,-5,48*,-4,28*,35*
CCOC(=O)/C=c1\s/c(=C\c2c(OCC)ccc3ccccc23)c(=O)n1CC(=O)NCC1CCCO1 (stereo not given),-3,/,-5,0,25*,-2,19,32*
Cc1ccc(NC(=O)CN(C)CC(=O)Nc2ccccc2C#N)cc1,-1,-7,-4,-6,1,0,/,/
COc1cc([N+](=O)[O-])ccc1NC(=O)C[n+]1cccc(C(C)=O)c1,-14,2,2,-8,4,-2,/,/
CN(C)S(=O)(=O)c1cc(NC(=O)CN2CCc3ccccc32)ccc1Cl,4,-3,14,7,-30,6,/,/
N#C/C(=C(/O)COC(=O)c1ccc(Cl)c(S(=O)(=O)N2CCOCC2)c1)c1nc2ccccc2[nH]1,5,4,-3,0,8,7,/,/
CCN(CC)C(=O)CSC(Nc1ccc(F)cc1)=C(C#N)C#N,-3,/,4,4,40*,3,41*,52*
COc1ccc(NC(=O)CSc2ccc3ccccc3c2)cc1S(=O)(=O)N1CCCCC1,12,9,1,-5,2,6,/,/
